A short description of experiment [1]: nuclear p53 accumulation, HPV+ cells – imaging, p53-positive nuclei imaging, 24 h, 48 h (AID 1508601). The note with it: 24/48 h.
Experiment [2] addresses Cellular tumor antigen p53 (Homo sapiens) (UniProt P04637). Described as above. Conditions: 24/48 h, stronger effect = higher value.
Setting [3] is: measured here: cell number at 24 h, Library stock concentration: 80 uM.
Setting [4] is: measured here: cell number at 24 h, Library stock concentration: 400 uM.
[5] abbreviates: measured here: cell number at 24 h, Library stock concentration: 2 mM.
The mark [6] stands for this setting: measured here: cell number at 24 h, Library stock concentration: 10 mM.
Setting [7] is: measured here: cell number at 48 h, Library stock concentration: 80 uM.
Setting [8] is: measured here: cell number at 48 h, Library stock concentration: 400 uM.
Setting [9] is: measured here: cell number at 48 h, Library stock concentration: 2 mM.
The mark [10] stands for this setting: measured here: cell number at 48 h, Library stock concentration: 10 mM.
The mark [11] stands for this setting: Library stock concentration: 80 uM.
Setting [12] is: Library stock concentration: 400 uM.
Setting [13] is: Library stock concentration: 2 mM.
Where [14] appears, read: Library stock concentration: 10 mM.
The mark [15] stands for this setting: measured here: p53 positive nuclei at 24 h, Library stock concentration: 80 uM.
Setting [16] is: measured here: p53 positive nuclei at 24 h, Library stock concentration: 400 uM.
Setting [17] is: measured here: p53 positive nuclei at 24 h, Library stock concentration: 2 mM.
The mark [18] stands for this setting: measured here: p53 positive nuclei at 24 h, Library stock concentration: 10 mM.
Setting [19] is: measured here: cell number at 24 h, Library stock concentration: 3.33 mM.
Where [20] appears, read: measured here: cell number at 48 h, Library stock concentration: 3.33 mM.
Setting [21] is: Library stock concentration: 3.33 mM.
Setting [22] is: measured here: p53 positive nuclei at 24 h, Library stock concentration: 3.33 mM.
Setting [23] is: measured here: cell number at 24 h, concentration not given here.
Where [24] appears, read: measured here: cell number at 48 h, concentration not given here.
The mark [25] stands for this setting: measured here: p53 positive nuclei at 24 h, concentration not given here.

The campaign covered roughly 5,700 compounds. About 85 (1%) were called active. No stated cut-off is given here; in the data, active means p53-positive nuclei above about 36% (passing the limit was not always enough); inactive means the rest. Many of the other results were omitted from the sample, so actives are more common in it than they were.

Sequence of Cellular tumor antigen p53 (Homo sapiens) (P04637 whole entry, looked up): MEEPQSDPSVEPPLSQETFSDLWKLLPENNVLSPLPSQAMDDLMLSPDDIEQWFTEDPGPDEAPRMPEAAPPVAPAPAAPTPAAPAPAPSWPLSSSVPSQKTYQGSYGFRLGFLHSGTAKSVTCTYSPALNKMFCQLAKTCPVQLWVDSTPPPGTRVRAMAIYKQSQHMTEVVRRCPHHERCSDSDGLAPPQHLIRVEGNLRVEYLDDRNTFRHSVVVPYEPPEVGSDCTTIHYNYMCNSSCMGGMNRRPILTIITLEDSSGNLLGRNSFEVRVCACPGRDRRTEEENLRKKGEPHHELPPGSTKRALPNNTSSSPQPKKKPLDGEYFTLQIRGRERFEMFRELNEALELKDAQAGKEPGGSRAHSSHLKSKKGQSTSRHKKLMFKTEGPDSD

As to `CCN1CCN(Cc2ccc(Nc3ncc4c(n3)N(C)c3ccccc3C(=O)N4C)cc2C(F)(F)F)CC1`, the nuclei count, normalised amounted to 77.9% in experiment [1] (setting [3]); 81% in experiment [1] (setting [4]); 52.5% in experiment [1] (setting [5]); 35.9% in experiment [1] (setting [6]); 81.7% in experiment [1] (setting [7]); 83.6% in experiment [1] (setting [8]). Besides, the nuclei count, normalised was determined as 35.4% in experiment [1] (setting [9]) and 19.9% in experiment [1] (setting [10]). The p53-positive nuclei, normalised is -0.0235% (inactive) in experiment [2] (setting [11]); -0.051% (inactive) in experiment [2] (setting [12]); 1.78% (inactive) in experiment [2] (setting [13]); 22.4% (inactive) in experiment [2] (setting [14]); -0.148% in experiment [2] (setting [15]); -0.0416% in experiment [2] (setting [16]). Also, the p53-positive nuclei, normalised in experiment [2] (setting [17]) is -0.148%; in experiment [2] (setting [18]) it was 33.5%.
Consider `CC1CCO[C@H]2Cn3cc(C(=O)NCc4ccc(F)cc4F)c(=O)c(O)c3C(=O)N12` (some centres not stated), for which the nuclei count, normalised was found to be 106% in experiment [1] (setting [19]) and 103% in experiment [1] (setting [20]). For the same compound, the p53-positive nuclei, normalised in experiment [2] (setting [21]) was -0.143% (inactive); in experiment [2] (setting [22]) it was -0.188%.
For `CCCCC[C@H](O)/C=C/[C@H]1C2CC(CO2)[C@@H]1C/C=C\CCCC(=O)O` (some centres not stated), the nuclei count, normalised in experiment [1] (setting [23]) was 83.4%; in experiment [1] (setting [24]), 84.7%. Moreover, the figures for the p53-positive nuclei, normalised in experiment [2] (concentration not given here) and in experiment [2] (setting [25]) were 0.109% (inactive) and 0.00988%, respectively.
The matching figures for `CCN(CC)C(=O)N1CCN(C)CC1`: 108%, 102%, 0.000717% (inactive) and -0.0826%.
As to `CN1CCN(C(=S)SSC(=S)N2CCN(C)CC2)CC1`, the nuclei count, normalised amounted to 108% in experiment [1] (setting [3]); 109% in experiment [1] (setting [4]); 60.3% in experiment [1] (setting [5]); 52.3% in experiment [1] (setting [6]); 109% in experiment [1] (setting [7]); 109% in experiment [1] (setting [8]). The nuclei count, normalised worked out at 53.9% in experiment [1] (setting [9]) and 37.3% in experiment [1] (setting [10]). Further, the p53-positive nuclei, normalised was -0.131% (inactive) in experiment [2] (setting [11]); -0.138% (inactive) in experiment [2] (setting [12]); 39.2% (active) in experiment [2] (setting [13]); 89.9% (active) in experiment [2] (setting [14]); -0.116% in experiment [2] (setting [15]); -0.0641% in experiment [2] (setting [16]). Also, the results for the p53-positive nuclei, normalised in experiment [2] (setting [17]) and in experiment [2] (setting [18]) were 99.7% and 111%, respectively.
Turning to `CC(C)(CO)c1cc2cc(NC(=O)C3(c4ccc5c(c4)OC(F)(F)O5)CC3)c(F)cc2n1CC(O)CO` (configuration not stated), the nuclei count, normalised is 99.2% in experiment [1] (setting [3]); 104% in experiment [1] (setting [4]); 106% in experiment [1] (setting [5]); 118% in experiment [1] (setting [19]); 113% in experiment [1] (setting [6]); 105% in experiment [1] (setting [7]). Besides, the nuclei count, normalised stood at 107% in experiment [1] (setting [8]), 110% in experiment [1] (setting [9]), 120% in experiment [1] (setting [20]) and 111% in experiment [1] (setting [10]). The p53-positive nuclei, normalised in experiment [2] (setting [11]) was 0.0351% (inactive); in experiment [2] (setting [12]), 0.0964% (inactive); in experiment [2] (setting [13]), -0.0537% (inactive); in experiment [2] (setting [21]), -0.0559% (inactive); in experiment [2] (setting [14]), 0.115% (inactive); in experiment [2] (setting [15]), 0.0925%. The p53-positive nuclei, normalised in experiment [2] (setting [16]) was 0.0862%; in experiment [2] (setting [17]), -0.0708%; in experiment [2] (setting [22]), -0.244%; in experiment [2] (setting [18]), 0.119%.
`O=C(c1cc(-c2cncnc2)nc2cc(F)ccc12)N1CCCC1Cc1cccnc1` (configuration not stated): the nuclei count, normalised in experiment [1] (setting [23]) was found to be 109%; in experiment [1] (setting [24]), 110%. Besides, the p53-positive nuclei, normalised in experiment [2] (concentration not given here) was 0.0107% (inactive); in experiment [2] (setting [25]), 0.143%.
Consider `O=C1CN2Cc3c(ccc(Cl)c3Cl)N=C2N1`, for which the nuclei count, normalised in experiment [1] (measured here: cell number at 24 h, Library stock concentration: 46 uM) worked out at 88.7%; in experiment [1] (measured here: cell number at 24 h, Library stock concentration: 278 uM), 80.4%; in experiment [1] (measured here: cell number at 24 h, Library stock concentration: 1.67 mM), 83.9%; in experiment [1] (setting [19]), 57.2%; in experiment [1] (setting [6]), 75.8%; in experiment [1] (measured here: cell number at 48 h, Library stock concentration: 46 uM) it was 45.1%. The nuclei count, normalised in experiment [1] (measured here: cell number at 48 h, Library stock concentration: 278 uM) was determined as 38.3%; in experiment [1] (measured here: cell number at 48 h, Library stock concentration: 1.67 mM) it was 40.9%; in experiment [1] (setting [20]), 24.8%; in experiment [1] (setting [10]) it was 40.2%. The p53-positive nuclei, normalised in experiment [2] (Library stock concentration: 46 uM) was 85.8% (active); in experiment [2] (Library stock concentration: 278 uM), 88.2% (active); in experiment [2] (Library stock concentration: 1.67 mM), 89.8% (active); in experiment [2] (setting [21]), 84.4% (active); in experiment [2] (setting [14]), 87% (active); in experiment [2] (measured here: p53 positive nuclei at 24 h, Library stock concentration: 46 uM), 5.38%. The p53-positive nuclei, normalised in experiment [2] (measured here: p53 positive nuclei at 24 h, Library stock concentration: 278 uM) came out at 6.86%; in experiment [2] (measured here: p53 positive nuclei at 24 h, Library stock concentration: 1.67 mM) it was 6.48%; in experiment [2] (setting [22]) it was 11%; in experiment [2] (setting [18]), 6.76%.
For the compound `O=C1OC2(c3ccc(O)cc3Oc3cc(Oc4ccc(O)cc4)ccc32)c2ccccc21` (configuration not stated), the nuclei count, normalised was found to be 105% in experiment [1] (setting [23]) and 107% in experiment [1] (setting [24]). Further, the p53-positive nuclei, normalised in experiment [2] (concentration not given here) is -0.0688% (inactive); in experiment [2] (setting [25]), -0.118%.
